Screening results as filed in PubChem BioAssay.
TDP1 block: blocks human tyrosyl-DNA phosphodiesterase 1; Q9NUW8; recombinant TDP1, AlphaScreen DNA substrate cleavage; Potency, µM (series often up to 130 µM), without a hit: at the highest dose activity change, negative = inhibition, hits mostly inhibitors; 350,000 tested, 0.28% active; AID 485290; note: % is set by controls: 0 for no effect and ±100 for the full control effect; nearly all actives have a fitted effect of over 40% in size
Target sequence (Q9NUW8 whole entry, looked up): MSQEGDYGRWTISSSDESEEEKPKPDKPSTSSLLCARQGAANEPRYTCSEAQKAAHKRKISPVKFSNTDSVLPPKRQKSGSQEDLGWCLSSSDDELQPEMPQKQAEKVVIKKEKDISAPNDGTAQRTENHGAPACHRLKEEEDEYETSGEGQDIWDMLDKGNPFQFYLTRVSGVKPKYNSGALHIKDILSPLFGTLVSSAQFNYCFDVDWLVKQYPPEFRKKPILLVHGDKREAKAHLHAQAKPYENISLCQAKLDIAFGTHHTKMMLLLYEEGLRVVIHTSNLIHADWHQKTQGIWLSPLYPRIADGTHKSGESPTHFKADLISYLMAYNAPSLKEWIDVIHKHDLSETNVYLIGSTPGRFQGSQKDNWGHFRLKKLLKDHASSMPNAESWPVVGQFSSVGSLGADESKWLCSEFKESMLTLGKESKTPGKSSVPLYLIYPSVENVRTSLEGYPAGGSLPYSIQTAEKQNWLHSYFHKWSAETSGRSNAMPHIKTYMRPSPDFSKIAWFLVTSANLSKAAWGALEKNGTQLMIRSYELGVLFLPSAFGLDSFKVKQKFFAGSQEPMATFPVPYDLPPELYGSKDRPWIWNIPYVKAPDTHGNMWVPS
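E. coli-derived human Tdp1, 1 nM final. Cpd preinc 15 min RT; substrate 15 nM final, 5 min RT; AS bead mix 10 ug/ml final, 10 min RT. Signal loss = tyrosine-FITC cleavage. No-enzyme wells = max signal.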
ClpP mod: qHTS Assay for Activators of ClpP; ATP-dependent Clp protease proteolytic subunit (Bacillus subtilis (strain 168)), P80244; purified B. subtilis ClpP, FRET peptide cleavage, 20 min; 340,000 tested, 1.9% active; AID 651965, 2013; Potency, µM (doses to about 57.5 µM), for the others: at the top dose activity change, negative = active; active = well fitted falling curve with a large enough effect; inconclusive = small, poorly fitted or top-dose-only effect; inactive = no such curve, though single readings can be large or run the other way; note: the source files actives as falling curves though it sought activators and does not explain the sign; nearly all actives have a fitted effect of over 65% in size
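Purified B. subtilis ClpP, 10 microg/mL final in Tris/HCl pH8 with KCl, BSA, glycerol and Tween-20, cleaved an Abz/nitrotyrosine-quenched decapeptide. Fluorescence (ex 320, em 430) was read at 0 and 20 min at room temperature. Delta was normalized to 5.8 microM ADEP and DMSO/no-enzyme controls.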
DT40 TDP1 CPT: DT40-hTDP1 cell growth loss with CPT; chicken DT40 Tdp1-/-;hTDP1 cells + 20 nM CPT, ATP luminescence, 48 h; Potency, µM (top dose mostly 46.2 µM), for inactives: top-dose activity change, negative = growth inhibition, most hits filed as inhibitors; 420,000 tested, 12% active; AID 686979; note: % is set by controls: 0 for no effect and ±100 for the full control effect; nearly all actives have a fitted effect of over 55% in size
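Chicken DT40 Tdp1-/- cells complemented with human TDP1, 400 cells/well, exposed to compounds plus 20 nM camptothecin for at least 48 h at 37 C; viability read as ATP content by CellTiter-Glo luminescence.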
TDP1 cell noCPT: qHTS for Inhibitors of human tyrosyl-DNA phosphodiesterase 1 (TDP1): qHTS in cells in absence of CPT; Potency, µM (series often up to 46.2 µM), without a hit: at the top dose activity change, negative = growth inhibition, hits mostly inhibitors; DT40 Tdp1-/- hTDP1 cells, no CPT, ATP luminescence, 48 h; AID 686978, 2013; 420,000 tested, 15% active; note: % is set by controls: 0 for no effect and ±100 for the full control effect; nearly all actives have a fitted effect of over 55% in size
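A cellular qHTS used chicken DT40 cells lacking endogenous Tdp1 but carrying stably transfected human TDP1. Compounds were applied without camptothecin, and cell growth kinetics were judged by ATP-dependent luminescence after ≥48 hr.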
* marks the source's active call; other numbers are inactive results; ? = inconclusive; nt = no result shown; ! = a repeat was not active; [ ] = remark or other dose. Shown are actives, neighbours in structure and some others; about 17% of the full set was active somewhere. Unless noted, calls come from the whole dose curve; as a rule, active = well fitted curve in the direction sought with a large enough effect; inconclusive = small, poorly fitted or top-dose-only effect, or another doubt; inactive = no such curve, though single readings can be large; an effect the other way counts as inactive or inconclusive. Potency is the fitted concentration of half-maximal effect.

SMILES | TDP1 block | ClpP mod | DT40 TDP1 CPT | TDP1 cell noCPT
COc1cc(-c2nn3c(-c4ccco4)nnc3s2)cc(OC)c1OC | -2% | nt | nt | nt
COc1cc(CCC(=O)OCC(=O)Nc2ccc(F)c(F)c2)cc(OC)c1OC | nt | nt | -4% | -11%
Cc1ccc(N=C/C(C(=O)C(F)(F)F)=C(\O)c2ccco2)cc1Cl | 8% | 16µM* | -11% | -13%
CC(C)[C@H](NC(=O)c1ccccc1Cl)C(=O)NC1CCCCCC1 | 0% | nt | -9% | -24%
Cc1nc(/C=C/c2ccccc2)[nH]c(=O)c1-c1ccccc1 | 3% | -2% | 10µM* | ?
Cc1ccc(N=Nc2c(N)[nH]n3c(=O)cc(C)nc23)cc1 | 11% | 3% | ? | 15µM*
N=c1c2c(ncn1Cc1ccco1)Oc1cc(O)ccc1C2c1ccccc1 (stereo not drawn) | 2% | -1% | 18µM* | ?
Fc1ccccc1Cc1noc(CN2CCN(C/C=C/c3ccccc3)CC2)n1 | nt | 1% | 18µM* | 18µM*
COc1ccc(C(=O)Nc2ccc3oc(-c4cccnc4)nc3c2)cc1OC | -2% | ? | 7.3µM* | ?
O=C(c1cc([N+](=O)[O-])[nH]n1)N1CCSCC1 | 3% | -1% | 30% | 2%
O=C(NCc1ccccc1)c1ccc2c(=O)n3c(nc2c1)CCCCC3 | -6% | nt | -6% | ?
O=c1[nH][nH]c(=O)c2cc([N+](=O)[O-])ccc12 | 3% | 2% | -13% | ?
COC(=O)Cc1[nH]n(-c2nc3ccccc3s2)c(=O)c1C(C)=Nc1ccc(Cl)cc1 | nt | -1% | 10µM* | 21µM*
CN(C)c1ccc(N/C=C/C(=O)c2ccccc2)cc1 | 11% | -1% | 11µM* | 11µM*
Cc1cc2c(=O)cc(-c3ccccc3)oc2c(C(=O)O)c1C | nt | 5% | 2% | -4%
CN(Cc1ccccc1)C(=O)c1cc(-c2cccc(Cl)c2)on1 | -8% | -1% | 23µM* | ?
Cc1cc(C(=O)Nc2cccc(-c3nc(CNC(=O)c4cc5ccccc5[nH]4)c(C)o3)c2)c(C)o1 | nt | nt | 24% | -13%
CCN(CC)C(C)C#CCC(c1ccccc1)c1ccccc1 (stereo not drawn) | 2% | nt | nt | nt
Cc1cc(N2CCN(C/C=C/c3ccccc3)CC2)n2ncnc2n1 | -5% | 1% | 16µM* | 10µM*
CCC(=O)NS(=O)(=O)c1ccc(-c2c(-c3ccccc3)noc2C)cc1 | nt | nt | -1% | -20%
CCN1CCN(C(=O)Cn2c(-c3cccs3)cc3ccccc32)CC1 | 9% | 32µM* | -1% | -19%
CN(C)CCO[C@@H](c1ccc(Cl)cc1)c1ccccn1 | 4% | 0% | 3% | -10%
C=C(C)Cn1c(SCC)nc2ccccc2c1=O | -1% | 0% | ? | 10µM*!
Cn1cc(S(=O)(=O)N2CCCCCC2)cc1C(=O)N1CCN(c2cccc(Cl)c2)CC1 | 1% | -2% | 15µM* | ?
COc1ccc(NC(=O)C(c2ccc(OC)cc2)n2c(=O)c(-c3cc4ccccc4[nH]3)nc3ccccc32)cc1 (stereo not drawn) | nt | 19% | 16µM* | 13µM*
CCOc1ccc(CCNC(=O)CCn2cccc2)cc1OCC | 3% | -1% | -11% | -20%
CCCC1OC2CC3C4CCC5=CC(=O)C=CC5(C)C4C(O)CC3(C)[C@]2(C(=O)CO)O1 (stereo partly drawn) | 5% | nt | 16µM* | ?
Cc1ccc(Cl)cc1-n1nnc(-c2nc(-c3ccc4c(c3)OCO4)no2)c1C | 3% | -1% | ? | 21µM*
